Whole data set: some 33,000 sequences, median “E-score (-0.5 to 0.5)” near -0.021, cut for the highest 2% near 0.32. Only a selection was taken, and the highest values are over-represented in it overall.
Biological target: T1, Zap1 (UniProt P47043)
T1 sequence: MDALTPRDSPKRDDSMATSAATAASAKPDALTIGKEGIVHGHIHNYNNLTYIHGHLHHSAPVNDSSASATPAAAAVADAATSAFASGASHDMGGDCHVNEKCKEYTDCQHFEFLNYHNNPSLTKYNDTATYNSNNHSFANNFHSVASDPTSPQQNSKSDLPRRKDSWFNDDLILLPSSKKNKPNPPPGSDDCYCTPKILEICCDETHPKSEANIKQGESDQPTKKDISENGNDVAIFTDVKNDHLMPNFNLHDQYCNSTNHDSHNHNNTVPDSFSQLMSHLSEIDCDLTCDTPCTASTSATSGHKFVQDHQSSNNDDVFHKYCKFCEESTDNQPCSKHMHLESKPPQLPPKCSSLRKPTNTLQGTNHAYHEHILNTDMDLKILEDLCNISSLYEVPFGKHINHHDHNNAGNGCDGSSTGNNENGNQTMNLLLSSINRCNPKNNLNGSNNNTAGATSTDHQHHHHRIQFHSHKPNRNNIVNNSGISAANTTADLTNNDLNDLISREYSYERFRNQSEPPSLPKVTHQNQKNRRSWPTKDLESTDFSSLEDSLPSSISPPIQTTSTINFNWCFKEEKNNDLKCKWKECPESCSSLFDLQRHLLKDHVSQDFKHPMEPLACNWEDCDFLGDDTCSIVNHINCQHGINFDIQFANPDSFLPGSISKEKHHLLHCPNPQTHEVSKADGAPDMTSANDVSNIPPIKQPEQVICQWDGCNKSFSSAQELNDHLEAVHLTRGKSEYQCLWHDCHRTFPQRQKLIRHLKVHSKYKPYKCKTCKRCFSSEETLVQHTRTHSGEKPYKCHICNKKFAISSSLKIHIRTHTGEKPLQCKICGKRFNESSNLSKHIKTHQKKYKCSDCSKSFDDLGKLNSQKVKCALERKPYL
Assay: PBM E-score (8-mer binding enrichment) (E-score (-0.5 to 0.5)); higher = stronger / more preferred TF binding
Settings: protein concentration: 200 nM; construct: GST-full length
How it was run: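 Detection of bound protein used fluorescent anti-GST, with scans normalised by masliner. The proteins were GST-tagged yeast transcription factors applied at about 100-200 nM to universal all-10-mer Agilent arrays made double-stranded by primer extension. Each ungapped eight-base word, pooled with its reverse complement, was scored with an E-score from the Universal PBM Analysis Suite.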

| Sequence | PBM E-score |
| --- | --- |
| GCCGGTTA | 0.33 |
| CTTGCGAA | 0.139 |
| TGGGTTAA | 0.359 |
| CTACCTAG | 0.104 |
| AGTCTAGA | -0.295 |
| CGGTTACC | 0.444 |
| AGGGTCCC | 0.32 |
| GCATACCA | -0.0787 |
| ATCAGTTC | -0.0391 |
| TATTAGGA | 0.0916 |
| AAGCTTGT | 0.15 |
| AAATGGGT | 0.265 |
| CTGAATGA | 0.0581 |
| CTGTTATA | 0.115 |
| CGAGGGTC | 0.245 |
| CTAGGGTA | 0.411 |
| AGAGTTAA | -0.086 |
| GGTACCTA | 0.398 |
| CGTTATAA | 0.247 |
| AGCCCTAA | -0.00909 |
| CAAACCTA | 0.166 |
| AGGTTAGA | 0.185 |
| GAAGTGGC | -0.106 |
| AAATTCCT | -0.0586 |
| AACCTGTG | 0.207 |

| Sequence | PBM E-score |
| --- | --- |
| CCCCCATA | -0.0168 |
| CAGCAAGC | -0.389 |
| ACGGGGTC | 0.218 |
| GGGTACCC | 0.469 |
| ATGAGCGC | -0.0149 |
| AGGATCTG | -0.242 |
| ACGTTATC | -0.101 |
| CCCCTAAC | 0.232 |
| CGTACAGA | -0.231 |
| GGTACCCA | 0.411 |
| TGTGAACA | -0.0338 |
| CCATAAAA | 0.12 |
| ACCCAAAA | 0.345 |
| AAAGGTTG | 0.336 |
| GGGGTGAA | 0.0494 |
| GGAACCAA | 0.159 |
| AAATGGTC | 0.207 |
| TTTGAAAA | 0.273 |
| CTGATGGA | -0.254 |
| AAGATGCG | -0.058 |
| CGCTTTGA | 0.0708 |
| ACCAGCGG | 0.0819 |
| AGCCTGTG | -0.29 |
| GAAGGTCA | 0.232 |
| AACCTTAA | 0.352 |

| Sequence | PBM E-score |
| --- | --- |
| AGCAAAAG | -0.146 |
| TCTAGGCA | -0.0489 |
| CATAGATC | -0.0935 |
| ATACCCTG | 0.306 |
| ACATAACG | 0.0512 |
| AGGTTAAT | 0.315 |
| ACCCCGAA | 0.384 |
| CATAGCTA | -0.113 |
| ACTCCTTG | 0.0145 |
| ACCCCTCG | 0.347 |
| AAGGTAGC | 0.307 |
| CTAGGTAA | 0.0356 |
| CGGTCACC | 0.276 |
| CCCTTAAC | 0.0959 |
| AGGTTACT | 0.457 |
| AACCTCGA | 0.367 |
| AACCCAAT | 0.187 |
| CCCACCCA | 0.323 |
| AGAGAGAC | -0.00859 |
| ACGGGTTG | 0.158 |
| ATCTGAGG | 0.094 |
| CGAGGTTC | 0.22 |
| AGGTATAA | 0.317 |
| CGTACCTA | -0.117 |
| CCGGTACC | 0.414 |

| Sequence | PBM E-score |
| --- | --- |
| ATCCCTAA | 0.006 |
| ACCCTAAT | 0.407 |
| CACAGTTC | -0.0558 |
| CCCCCTTA | -0.365 |
| ATGGGGTC | 0.284 |
| CAAGGGCC | 0.0489 |
| GACTGTGA | -0.0753 |
| GTGGGTAA | 0.0319 |
| CGGGTCAC | 0.374 |
| CCCCTTAG | 0.107 |
| AGAAACTC | -0.0693 |
| CTTACAAA | 0.0824 |
| CTAGGGAC | -0.0705 |
| CGGGCTCA | -0.323 |
| CTTGTGAC | 0.0651 |
| AGAGTAAC | 0.108 |
| AGATCAGA | -0.0903 |
| TAAGGTGA | 0.155 |
| AAGTAACA | -0.0158 |
| ATATCCTG | 0.103 |
| CCCCCTGC | -0.372 |
| ATTGGTTG | 0.186 |
| AGCGGTTC | 0.164 |
| GGCATCCA | -0.107 |
| ACCCTAGT | 0.411 |

| Sequence | PBM E-score |
| --- | --- |
| TAACCGAA | 0.319 |
| AGGGTTAG | 0.431 |
| AACAGCGG | -0.195 |
| ACCTCGTA | 0.189 |
| GCCACAAC | 0.212 |
| CGTGGTTA | 0.348 |
| GTCTTCTA | -0.0319 |
| CAACCAAA | 0.213 |
| ACTGTTCT | -0.0178 |
| AACCTTAG | 0.324 |
| ACTATGGA | -0.0878 |
| GTCCCTTA | 0.0953 |
| GTTTGGAA | 0.116 |
| TTAACCAA | 0.317 |
| GAATGGTA | 0.202 |
| ACTGGTTC | 0.0663 |
| CATGAAAC | 0.0838 |
| AGTTAAAC | 0.0887 |
| ACACTCGT | -0.0522 |
| CGCTACCC | 0.302 |
| GGAACCAC | 0.0961 |
| CGCGGTTC | 0.181 |
| GGTTGTGA | 0.374 |
| GTATAGCA | -0.104 |
| CAAAGGTA | 0.267 |

| Sequence | PBM E-score |
| --- | --- |
| AACCTTGG | 0.274 |
| AGGACATG | -0.0235 |
| ACCCTTAC | 0.29 |
| AAACTTCT | 0.0376 |
| CTATTCGA | -0.0524 |
| CTGGTCAC | 0.148 |
| ACCTACCC | 0.316 |
| AAAGGTTC | 0.293 |
| CTATAACA | -0.0126 |
| CTATGATA | 0.00378 |
| CTTAGAGA | -0.0526 |
| CCTATAGG | 0.346 |
| CCACTTTC | -0.101 |
| CCTCGAGC | 0.0178 |
| CGGACCCA | 0.195 |
| GGGTGACC | 0.385 |
| GAAACATA | 0.318 |
| GCCCTGCA | -0.195 |
| ATGTCATA | -0.0263 |
| AGGCTTTG | -0.027 |
| TAACCTAA | 0.399 |
| CGAGGGGC | 0.0476 |
| AAGGTACT | 0.33 |
| CACACCTA | -0.0992 |
| AGTTCAGG | 0.0101 |

| Sequence | PBM E-score |
| --- | --- |
| ACGTTACT | 0.143 |
| ACAGAGTA | -0.0251 |
| GATACTCA | -0.029 |
| AAGGGTTG | 0.441 |
| CTCCTTCA | -0.168 |
| ACCCAAAG | 0.271 |
| ACAAAAGC | -0.0458 |
| TCTCGCCA | -0.206 |
| ACGGGTCG | 0.116 |
| CAGCGCAG | -0.221 |
| CTAACCGC | 0.223 |
| CCTTTAAG | 0.237 |
| CAGTATAA | 0.197 |
| CCAGAGTC | 0.0266 |
| ACGTCACT | -0.246 |
| TCCACGAA | 0.111 |
| CTGCGCAG | -0.325 |
| AGGTTAAC | 0.405 |
| CGTTATCA | 0.0155 |
| CGTTAACA | 0.00812 |
| CTGGGGTA | 0.269 |
| GGAATCCA | -0.115 |
